This is one part of a sample in which hits are shown more often than they occur.
Sm TGR inh: blocks Schistosoma mansoni thioredoxin glutathione reductase; purified TGR, DTNB reduction, TNB absorbance 405 nm; Potency, µM (highest dose often 114 µM), for inactives: at the highest dose activity change, negative = inhibition, most hits filed as inhibitors; 3% of 360,000 active; Q962Y6; also: potency is read from the fitted curve at half-maximal effect; % is scaled to controls: 0 for no effect and ±100 for the full control effect; nearly all actives have a fitted effect of over 60% in size
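First, TGR (20 nM dispensed) and NADPH were mixed with compound. Second, a 15 min room-temperature incubation followed. Third, further NADPH and then DTNB were added to start the reaction. Finally, TNB absorbance was monitored kinetically.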
LmPK inh: blocks Leishmania mexicana pyruvate kinase activity; purified LmPK, Kinase-Glo ATP luminescence, 1 h; Potency, µM (top dose mostly 57.5 µM), inactives show at the top dose activity change, negative = inhibition, hits mostly inhibitors; 0.37% of 290,000 active; AID 1721; also: potency is read from the fitted curve at half-maximal effect; % is scaled to controls: 0 for no effect and ±100 for the full control effect
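Kinase-Glo luminescence read after 1 h RT reaction of 0.1 nM LmPK with 0.5 mM PEP and 0.1 mM ADP. Activity scaled between uninhibited and enzyme-free controls.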
Cycloheximide cs: counter-screen hit for Shiga toxin inhibitors, cycloheximide | cell reporter, cycloheximide protein synthesis inhibition counterscreen | max response, % | 12% of 300,000 active; in the data active = max response mostly above about 13%, no sharp cut-off; inactive = mostly below about 14%; also: read at 38.3 µM for the half of the compounds with a filed dose; 0% is about no effect
FBPA Giardia inh: blocks Giardia fructose-bisphosphate aldolase activity. 0.71% of 290,000 active. Potency, µM (titrated, usually from 59.6 µM), without a hit: top-dose activity, negative = inhibition, hits mostly inhibitors. A8B2U2. purified Giardia FBPA. AID 2451; also: potency is read from the fitted curve at half-maximal effect; % is scaled to controls: 0 for no effect and ±100 for the full control effect; nearly all actives have a fitted effect of over 55% in size
Target sequence (A8B2U2 whole entry, looked up): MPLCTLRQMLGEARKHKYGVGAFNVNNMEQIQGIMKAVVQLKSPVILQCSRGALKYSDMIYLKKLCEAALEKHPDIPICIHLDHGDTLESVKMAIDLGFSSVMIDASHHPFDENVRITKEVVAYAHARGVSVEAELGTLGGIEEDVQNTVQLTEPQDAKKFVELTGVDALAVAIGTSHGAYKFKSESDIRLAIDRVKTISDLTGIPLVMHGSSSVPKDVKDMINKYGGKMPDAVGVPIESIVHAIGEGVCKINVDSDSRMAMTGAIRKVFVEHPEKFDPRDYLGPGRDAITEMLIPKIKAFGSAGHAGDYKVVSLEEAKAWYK
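Giardia FBPA (40 nM reagent) was preincubated 10 min at RT with compound (up to 57.5 uM final), then substrate plus GAPDH/TPI/NAD/arsenate coupling system with diaphorase/resazurin was added; resorufin fluorescence (525/598 nm) was read after 20 min.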
Shiga inhibitor: blocks Shiga toxin action in Vero cells; Vero cells, Shiga toxin protein synthesis inhibition reporter; inhibition, % at 38.7 µM; 9.2% of 290,000 active; AID 2315; in the data active = inhibition mostly above about 28%, no sharp cut-off; inactive = mostly below about 43%; also: 0% is about no effect
TbPYK inhibitor: inhibitors of Trypanosoma brucei pyruvate kinase. Potency, µM (doses to about 76.8 µM), without a hit: top-dose activity, negative = inhibition, most hits filed as inhibitors. AID 624173. 0.12% of 410,000 active. TbPYK enzyme, Kinase-Glo Plus ATP luminescence, 45 min; also: potency is read from the fitted curve at half-maximal effect; % is scaled to controls: 0 for no effect and ±100 for the full control effect; nearly all actives have a fitted effect of over 50% in size
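Assay buffer: 50 mM TEA pH 7.2, 100 mM KCl, 10 mM MgCl2, 0.05% BSA, 0.01% Tween-20. Pyruvate kinase from T. brucei plus substrate met compound, then ADP (130 uM final). Luminescence was read post 45 min RT.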
Numbers without * were called inactive; u = inconclusive; x = not tested or not shown; + = active, no number. Unless noted, calls follow the shape of the dose curve; as a rule, active = well fitted curve in the direction sought with a large enough effect; inconclusive = small, poorly fitted or top-dose-only effect, or another doubt; inactive = no such curve, though single readings can be large; an effect the other way counts as inactive or inconclusive.

SMILES | Sm TGR inh | LmPK inh | Cycloheximide cs | FBPA Giardia inh | Shiga inhibitor | TbPYK inhibitor
CC(=O)c1ccccc1NCC(=O)Nc1ccc(C)cc1 | -15% | 1% | 30* | -7% | 61* | -2%
Cc1ccc(NNC(=O)c2ccno2)cc1Cl | -2% | 2% | 1 | -6% | 11 | -2%
O=C(c1cc(COc2c(F)cccc2F)on1)N(Cc1ccccc1)CC1CC1 | 5% | 0% | 18* | -2% | 27 | 2%
COc1cc(/C=C/c2noc(-c3ccccc3O)n2)ccc1OC(C)=O | 5% | -2% | 15* | -2% | 42* | 3%
COc1ccc(-c2coc3cc(OC)cc(OC)c3c2=O)cc1 | 4% | -3% | 34* | 0% | 49* | 9%
COCCn1c(C(F)(F)F)ccc(NC(=O)c2ccccc2)c1=O | 11% | -10% | 48* | -4% | 51* | -1%
COc1cccc(CNC(=O)CCn2cnc3ccccc3c2=O)c1 | 4% | x | x | x | x | 1%
COC(=O)[C@]1(C)CCC[C@@]2(C)C3CC[C@@]4(C)C[C@]3(CCC21)CC4=NO (some centres not stated) | -7% | x | x | x | x | 8%
N#CCCN(Cc1cccnc1)C(=S)Nc1ccccc1Cl | 2% | 0% | -7 | 1% | -11 | -6%
O=C(Nc1ccsn1)c1ccc(Cl)cc1Cl | -13% | 2% | 41* | 7% | 47* | 5%
Cc1cccc(C)c1NC(=O)CNC(=O)c1ccc(S(=O)(=O)NCc2ccco2)cc1 | 20µM* | x | x | x | x | -13%
Cc1ccc(C(=O)N/N=C/c2cccnc2)cc1Cl | x | x | x | x | x | -2%
COc1ccc(-c2cn3cc(Cl)ccc3n2)cc1OC | u | 3% | 21* | u | 92* | -4%
Cc1ccc2nc(SCC(=O)NCc3ccco3)c(C)cc2c1 | 40µM* | 2% | -2 | 7% | 23 | -3%
COc1cccc(NC(=O)COC(=O)c2ccccc2C(=O)N(C)c2ccccc2)c1 | -8% | x | x | x | x | 5%
Cc1ccc[n+](CC(=O)c2cc3ccccc3oc2=O)c1 | -30% | -1% | 25* | -2% | 30 | 5%
CC(C)(C)NC(=O)C(=O)NNC(=O)c1cccc(Br)c1 | 4% | 8% | 17* | -21% | 47* | -3%
O=[N+]([O-])c1ccc(/C=N/Nc2nc(N3CCOCC3)nc(N3CCOCC3)n2)cc1 | x | 0% | -1 | 7% | 5 | x
CCOC(=O)c1cnc2c(ccc3ccccc32)c1NCCO | 0% | -6% | 12 | -28% | 38* | 1%
O=C(c1ccccc1)c1ccc(OC(=O)N2CCOCC2)cc1 | -1% | 2% | 36* | 5% | 43 | -2%
CCOc1ccc(NC(=O)C(c2ccccn2)N(C(=O)CCl)c2ccc(F)cc2)cc1 (configuration not stated) | -35% | 2% | 32* | u | + | -9%
O=C(Nc1ccccc1)Nc1ccccc1Br | -2% | -23% | 68* | -1% | 117* | -2%
COc1ccc(NC(=O)N2c3ccc(OC)cc3C(C)=CC2(C)C)cc1 | -13% | 3% | 10 | 11µM* | 17 | -5%
CCOC(=O)c1noc2nc(C)n(CC(=O)Nc3ccc(Br)cc3C)c(=O)c12 | -3% | x | x | x | x | 3%
O=C(Nc1ccc(S(=O)(=O)N2CCCCCC2)cc1)c1ccc(Br)o1 | -4% | 1% | 13 | -5% | 19 | 3%
SMILES | Sm TGR inh | LmPK inh | Cycloheximide cs | FBPA Giardia inh | Shiga inhibitor | TbPYK inhibitor
CC1CC(C)CN(C(=O)C(C)N(C)CC(=O)Nc2ccc(F)cc2)C1 (configuration not stated) | -21% | x | x | x | x | -8%
CCOc1ccc2c(c1)OC(c1ccc(C)cc1)(C(F)(F)F)NC2=O (configuration not stated) | 12% | -5% | 27* | u | 53* | 0%
O=C(Nc1ccc(NC(=O)c2cccs2)cc1)c1ccc2c(c1)OCO2 | 0% | 4% | -2 | 2% | 15 | -2%
CSc1nsc(NC(=O)Cc2ccccc2)n1 | -2% | -1% | 46* | 0% | 86* | 13%
CSc1nnc(NC(=O)c2ccc3c(c2)OCO3)s1 | -19% | -9% | 48* | -11% | 69* | -13%
COc1ccc(C2CC(=O)N(CC(=O)Nc3ccc(C(F)(F)F)cc3)c3ccccc3S2)cc1 (configuration not stated) | 8% | x | x | x | x | 6%
O=C(N/N=C/c1c[nH]c2ccccc12)c1ccncc1 | -1% | -1% | -1 | -6% | 13 | 5%
CC1=C/C(=N\OS(=O)(=O)c2ccccc2)C(C(C)C)=CC1=O | u | -3% | 21* | 11µM* | 37 | -3%
S=C(NCC1CC1)N/N=C/c1ccccc1Cl | -2% | -6% | 3 | -5% | 26* | 2%
CC(C)C(=O)Nc1ccc(N2CCCC2)cc1 | 35µM* | -4% | 7 | u | -9 | -21%
CC(=O)c1ccc(N2CCN(c3ccc(NC(=O)c4cccs4)cc3C(=O)O)CC2)cc1 | -5% | x | x | x | x | -15%
CCC/C=C(\CCC)C(NS(=O)(=O)c1cccs1)c1ccc(C(=O)OC)cc1 (configuration not stated) | x | x | x | -7% | x | x
O=C(c1cc(COc2ccc(F)cc2F)on1)N1CCCC(c2ccccc2)C1 (configuration not stated) | 2% | 6% | 19* | 1% | 28 | -1%
COc1cc(OC)cc(-c2nnc3n2N=C(c2ccccc2OC)CS3)c1 | x | x | -2 | -21% | -7 | x
CCCc1cc(=O)[nH]c(N/N=C/C=C\c2ccccc2)n1 | x | 5% | -2 | -1% | -4 | 2%
CCOC(=O)c1ccccc1NC(=O)C1COc2ccccc2O1 (configuration not stated) | 0% | 5% | -6 | 7% | -13 | -3%
CCN(CC)CCNC(=O)c1sc2nc3n(c(=O)c2c1C)CCCCC3 | -17% | x | x | x | x | -6%

Screens as filed in PubChem BioAssay.
